Assay outcomes: PubChem, National Center for Advancing Translational Sciences (NCATS)
Most compounds without a hit are left out; they make up all but 18% or so of the library.
TGFb SMAD3 inh: qHTS for Inhibitors of TGF-b; HepG2 CAGA-GFP TGF-b/SMAD3 reporter, GFP fluorescence, 18 h; TGF-beta stimulated, 500 pg/mL final; Potency, µM (series often up to 46.1 µM), inactives show at the highest dose activity, negative = inhibition, actives largely listed as inhibitors; actives 1.2% (n = 410,000); AID 588855, 2011; also: potency is read from the fitted curve at half-maximal effect; % is scaled to controls: 0 for no effect and ±100 for the full control effect; nearly all actives have a fitted effect of over 65% in size
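Read-out: total well GFP (ex488/em500-530) summed from mean per-cell fluorescence. Cells: HEPG2 CAGA-GFP, 1% FBS DMEM, 18 h at 37 degrees C with 500 pg/mL final TGF-beta. Unstimulated wells served as the full-inhibition control; stimulated DMSO wells = 0%.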
TDP1 inh: qHTS Assay for Inhibitors of Tyrosyl-DNA Phosphodiesterase (TDP1); Tyrosyl-DNA phosphodiesterase 1 (Homo sapiens), Q9NUW8; recombinant TDP1, AlphaScreen DNA substrate cleavage; Potency, µM (top dose mostly 130 µM), without a hit: at the top dose activity change, negative = inhibition, hits mostly inhibitors; actives 0.28% (n = 350,000); AID 485290, 2010; also: potency is read from the fitted curve at half-maximal effect; % is scaled to controls: 0 for no effect and ±100 for the full control effect; nearly all actives have a fitted effect of over 40% in size
Target sequence (Q9NUW8 whole entry, looked up): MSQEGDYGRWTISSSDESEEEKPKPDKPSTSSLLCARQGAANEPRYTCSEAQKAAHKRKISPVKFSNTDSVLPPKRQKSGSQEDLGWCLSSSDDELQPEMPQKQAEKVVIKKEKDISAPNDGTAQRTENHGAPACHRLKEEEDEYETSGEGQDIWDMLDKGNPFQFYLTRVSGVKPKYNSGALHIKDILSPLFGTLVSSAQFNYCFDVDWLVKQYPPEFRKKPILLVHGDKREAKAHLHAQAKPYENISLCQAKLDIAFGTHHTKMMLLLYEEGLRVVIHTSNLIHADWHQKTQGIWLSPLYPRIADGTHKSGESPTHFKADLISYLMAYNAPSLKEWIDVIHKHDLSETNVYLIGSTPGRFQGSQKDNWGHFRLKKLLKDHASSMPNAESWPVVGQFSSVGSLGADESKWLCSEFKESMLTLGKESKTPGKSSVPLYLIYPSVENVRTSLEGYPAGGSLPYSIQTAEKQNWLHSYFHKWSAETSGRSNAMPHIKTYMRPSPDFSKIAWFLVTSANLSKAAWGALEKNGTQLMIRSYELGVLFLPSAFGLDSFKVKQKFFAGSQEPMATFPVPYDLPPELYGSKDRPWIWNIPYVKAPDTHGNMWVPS
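Recombinant E. coli-expressed Tdp1 (1 nM) preincubated with compound 15 min at RT, then 5'-biotin/3'-phosphotyrosine-FITC DNA substrate (15 nM) added for 5 min. AlphaScreen beads (10 ug/ml) added, 10 min RT; tyrosine-FITC cleavage read as signal loss.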
DT40 TDP1 CPT: qHTS for Inhibitors of human tyrosyl-DNA phosphodiesterase 1 (TDP1): qHTS in cells in presence of CPT | chicken DT40 Tdp1-/-;hTDP1 cells + 20 nM CPT, ATP luminescence, 48 h | AID 686979, 2013 | actives 12% (n = 420,000) | Potency, µM (highest dose often 46.2 µM), for the others: at the top dose activity change, negative = growth inhibition, most hits filed as inhibitors; also: potency is read from the fitted curve at half-maximal effect; % is scaled to controls: 0 for no effect and ±100 for the full control effect; nearly all actives have a fitted effect of over 55% in size
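Chicken DT40 Tdp1-/- cells complemented with human TDP1, 400 cells/well, exposed to compounds plus 20 nM camptothecin for at least 48 h at 37 C; viability read as ATP content by CellTiter-Glo luminescence.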
DT40 TDP1 no CPT: qHTS for Inhibitors of human tyrosyl-DNA phosphodiesterase 1 (TDP1): qHTS in cells in absence of CPT | actives 15% (n = 420,000) | AID 686978, 2013 | Potency, µM (series often up to 46.2 µM), for inactives: at the highest dose activity change, negative = growth inhibition, usual class: inhibitors | DT40 Tdp1-/- hTDP1 cells, no CPT, ATP luminescence, 48 h; also: potency is read from the fitted curve at half-maximal effect; % is scaled to controls: 0 for no effect and ±100 for the full control effect; nearly all actives have a fitted effect of over 55% in size
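No-CPT arm: Tdp1-/-;hTDP1 DT40 cells (400/well) plus compounds, incubated ≥48 hr at 37 °C. Readout CellTiter-Glo luminescence.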
HepG2 tox: qHTS for Inhibitors of TGF-b: Cytotox Counterscreen; actives 0.76% (n = 410,000); AID 588856, 2011; HepG2 CAGA-GFP viability, ATP luminescence, 18 h; Potency, µM (top dose mostly 46.1 µM), without a hit: top-dose activity change, negative = cytotoxicity, most hits filed as cytotoxic; also: potency is read from the fitted curve at half-maximal effect
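CellTiter-Glo luminescence gave cytotoxicity after 18 hours at 37 degrees C. The cells were HepG2 CAGA-GFP in 1% FBS DMEM, stimulated with 500 pg/mL TGF-beta after compound addition. %Activity was normalised to no-cell wells (complete cell-killing) and DMSO (no toxicity), and curves were fitted and classified.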
IL-1B inflam inh: qHTS for Inhibitors of Inflammasome Signaling: IL-1-beta AlphaLISA Primary Screen; THP-1 LPS/ATP IL-1B secretion, AlphaLISA, 16 h; stronger effect = lower value; activity change, % at 57.5 µM; actives 4.7% (n = 360,000); in the data active = activity change below about -50%; inconclusive = mostly about -30% to -49%; also: % is scaled to controls: 0 for no effect and ±100 for the full control effect
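THP-1 cells pretreated 1 hr with compounds (up to 57.5 uM final), then stimulated with LPS (250 ng/mL final) plus ATP (1.25 mM final); secreted IL-1B measured by AlphaLISA after 16 hr, decreased signal indicating inhibition.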
An asterisk follows results filed as active; u = inconclusive; x = not tested or not shown; [ ] = another dose, or the depositor's remark. Unless noted, calls follow the shape of the dose curve; as a rule, active = well fitted curve in the direction sought with a large enough effect; inconclusive = small, poorly fitted or top-dose-only effect, or another doubt; inactive = no such curve, though single readings can be large; an effect the other way counts as inactive or inconclusive.

SMILES | TGFb SMAD3 inh | TDP1 inh | DT40 TDP1 CPT | DT40 TDP1 no CPT | HepG2 tox | IL-1B inflam inh
O=C(Nc1ccccc1F)c1nc(SCc2ccccc2F)ncc1Cl | 22.7% | 4.7% | u | u | -11.9% | x
Cc1nc(-c2cccc(F)c2)sc1CCNC(=O)c1c(F)cccc1Cl | -10.6% | -4.1% | u | u | 1.1% | x
Cc1ccc(-n2ccnc(NCCc3ccc(S(N)(=O)=O)cc3)c2=O)c(C)c1 | u | 7.9% | u | u | -36.1% | x
CCN1C(=NCCOC)N[C@@H](c2cccc(C(F)(F)F)c2)C(C(=O)OC)=C1C | 10.2% | -0.1% | 20.6µM* | 18.4µM* | -16.3% | u
Nc1cc(-c2ccccc2)nn1S(=O)(=O)c1ccc(F)cc1 | u | 1.0% | 29.1µM* | 14.6µM* | -45.6% | -13.8
Cc1cc2cc(C)c3nnc(SCC(=O)NCc4ccco4)n3c2cc1C | u | 2.9% | u | u | -28.9% | -66.1*
Cc1nnc(SCC(=O)Nc2nc3c(s2)CC(C)CC3)s1 (stereo not given) | -11.0% | 4.4% | u | 10.3µM* | -18.8% | -6.4
O=C1CCCN1CC(=O)N1CCCC(Nc2cccc(F)c2)C1 (stereo not given) | -2.7% | 3.1%[56.1 µM] | -4.4% | -4.9% | 26.1% | 10.9
O=C(CCl)Nc1ccccc1Sc1ccc(Cl)cc1 | -7.1% | -5.7% | 20.6µM* | u | -72.1% | -100.1*
COC(=O)C1=CN(Cc2ccc(OC)c(OC)c2)C=C(C(=O)OC)C1c1cccc(F)c1 | 25.7% | x | 16.4µM* | 18.4µM* | 15.4% | 48.9
Cc1ccc(CNC(=O)CN2C(=O)CSc3c2c(C)nn3-c2ccccc2)cc1 | -27.7% | 5.8% | -3.7% | -0.2% | -25.0% | x
CCn1nc(C)cc1C(=O)N1CCCC(C(=O)c2ccc(Oc3ccccc3)cc2)C1 (stereo not given) | -41.1% | 5.1% | u | u | -33.2% | -4.8
COc1ccc(Cl)cc1NC(=O)CSc1ccc(-c2sc(C)nc2C)nn1 | -10.8% | -7.7% | 13µM* | 10.3µM* | -4.7% | x
O=C(NCC(c1cccnc1)N1CCc2ccccc2C1)C(=O)Nc1ccccc1 (stereo not given) | u | 7.8% | 20.6µM* | u | -29.1% | x
COc1ccc(-c2noc(-c3ccc(NC4CCCCC4)c([N+](=O)[O-])c3)n2)cc1 | -2.2% | 0.0% | -0.3% | 7.4% | 1.0% | x
COC(=O)CC(=O)CSc1nc(C)cc(C)c1C#N | -6.1% | -4.7% | 29.1µM* | u | 0.9% | 39.9
Cc1cccc(CN2CCN(CC(=O)NCCCN3CCN(c4ccc(F)cc4)CC3)C2=O)c1 | 0.0% | 2.3% | 11.2µM* | u | -29.6% | -56.2*
CCOC(=O)Cn1nnnc1CN(Cc1ccc(OC)cc1)Cc1cc2cc(C)cc(C)c2[nH]c1=O | -17.5% | -7.8% | 23.1µM* | 25.9µM* | -11.5% | 0.0
O=C(Nc1ccccc1O)C(c1ccccc1)c1ccccc1 | u | x | u | 7.31µM* | -25.8% | -63.5*
CCc1ccccc1NC(=O)CCCN1C(=O)CCn2nc(-c3cn(C)c4ccccc34)cc21 | -27.0% | 7.7% | -25.4% | -22.6% | -39.7% | x
COCCCNC(=O)c1oc2ccc(S(=O)(=O)N(C)C3CCCCC3)cc2c1C | 6.8% | 3.1% | u | u | -14.0% | -7.8
COCOc1cccc(CN2CCC(C)(Oc3cccc(OC)c3)C2)c1 (stereo not given) | -8.3% | x | 18.4µM* | u | -11.1% | -24.2
CC(C)(C)NC(=O)CSc1nc2cc(S(=O)(=O)N3CCCCC3)ccc2o1 | -7.1% | 0.1% | u | u | 3.1% | 17.2
Cc1oc(-c2ccc(Cl)cc2)nc1CS(=O)CC(=O)NCCCN1CCCC(C)C1 (stereo not given) | -11.0% | 2.4% | u | u | -20.0% | u
Cc1cccc(NC(=S)N/N=C2\CC(C)(C)Oc3ccc(O)cc32)c1 | 5.5% | 5.6% | 3.66µM* | 2.59µM* | -22.9% | u
SMILES | TGFb SMAD3 inh | TDP1 inh | DT40 TDP1 CPT | DT40 TDP1 no CPT | HepG2 tox | IL-1B inflam inh
CCc1noc(C)c1C(=O)N1CCN(S(=O)(=O)c2ccc(Cl)s2)CC1 | -6.3% | x | -2.6% | -15.1% | 1.1% | 5.9
COc1ccc(N2C(=O)CC(c3cc(OC)c(OC)c(OC)c3)CC2=O)cc1 | u | x | 14.6µM* | 13µM* | 0.3% | 34.8
Cc1ccc(Nc2c(-c3ccc(C)o3)nc3ccccn23)cc1 | x | 3.2% | u | 12.6µM* | x | x
CC(=O)Oc1ccc(N(C(C)=O)S(=O)(=O)c2ccc(C)cc2)c2ccccc12 | -29.7% | x | 5.17µM* | 5.17µM* | -36.4% | 34.5
CCN(Cc1ccccc1)C(=O)Cn1c(=O)cc(C)c2c(C)nn(-c3cccc(F)c3)c21 | 19.2% | 0.6% | 18.4µM* | 20.6µM* | -2.4% | x
N#Cc1c(Nc2ccc(Cl)cc2)s[nH]c1=O | u | x | 14.6µM* | 11.6µM* | -177.3% | -72.5*
COc1ccccc1CC(=O)N1CCN(c2ccc([N+](=O)[O-])cc2)CC1 | u | -2.5% | 14.6µM* | 9.2µM* | -28.2% | u
O=C1CN(C(=O)c2ccc(S(=O)(=O)N3CCCC3)cc2)C(c2ccccc2)c2cc(Cl)ccc2N1 (stereo not given) | -22.8% | 0.0% | u | 20.6µM* | -28.9% | x
Cc1cc(Cl)c2oc(C(=O)N(C)CCCN3CCOCC3)c(C)c2c1 | 1.7% | 3.0% | u | 16.4µM* | -3.9% | 0.0
Cc1ccccc1C(=O)NCC(C)NC(=O)c1ccccc1C (stereo not given) | 7.4% | x | 0.5% | -20.8% | 9.0% | -15.7
O=C(NCCn1cccn1)c1ccc(OC2CCN(CCc3ccccc3)CC2)cc1 | 2.1% | x | 13.4% | -18.9% | -2.7% | -80.9*
O=C(Nc1ccc(CN2CCOCC2)cc1)c1ccc(Br)cc1 | -13.0% | 2.4% | -2.8% | 0.9% | -1.9% | 36.8
COCCCNC(=O)/C(C#N)=C/c1c(N2CCN(c3cccc(Cl)c3)CC2)nc2c(C)cccn2c1=O | 0.0% | x | u | u | -5.4% | -66.3*
COc1cc(NC(=O)c2cc3c(=O)oc4ccc(C)cc4c3s2)cc(OC)c1OC | -14.1% | 6.9% | -2.2% | -7.5% | 0.8% | x
N=C(N)SCc1nc2ccccc2c(=O)n1-c1ccccc1 | 19.0% | -2.7% | u | 18.4µM* | 2.3% | u
